Source: PubChem
DENV2 CPE rescue: inhibitors of DENV2 cytopathic effect, primary screen, cell-based, plate reader, single concentration; AID 651640, 2012; 350,000 compounds, 1.7% hits; DENV2-infected cells, cytopathic effect rescue; CPE inhibition, % at 9.99 µM; in the data active means CPE inhibition above about 20%, passing the limit was not always enough; tested in BHK-21 cells;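 further: 0% = median of neutral control wells and 100% = median of positive control wells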
MLL AF4-AF9 inh: inhibitors of AF4 peptide binding to AF9, primary screen, biochemical, AlphaScreen, biotin-AF4 peptide, FLAG-AF9, single point | inhibition, % at 10 µM | Protein AF-9 (Homo sapiens), P42568 | 350,000 compounds, 0.47% hits;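 active means every replicate reaching a set inhibition limit, whatever the replicate mean, cut at about 25% in these data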;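 further: 0% = plate neutral control median and 100% = total signal loss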
ERp5 block: inhibitors of ERp5-driven insulin aggregation, primary screen, biochemical, turbidity, absorbance 650 nm, single point | Protein disulfide-isomerase A6 (Homo sapiens), Q15084 | 90 min | inhibition, % at 9.99 µM | 350,000 compounds, 0.05% hits | AID 651711, 2012;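 active means mean replicate inhibition above about 25%, with every replicate also reaching it, limit read from the data, passing the limit was not always enough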
Target sequence (Q15084 whole entry, looked up): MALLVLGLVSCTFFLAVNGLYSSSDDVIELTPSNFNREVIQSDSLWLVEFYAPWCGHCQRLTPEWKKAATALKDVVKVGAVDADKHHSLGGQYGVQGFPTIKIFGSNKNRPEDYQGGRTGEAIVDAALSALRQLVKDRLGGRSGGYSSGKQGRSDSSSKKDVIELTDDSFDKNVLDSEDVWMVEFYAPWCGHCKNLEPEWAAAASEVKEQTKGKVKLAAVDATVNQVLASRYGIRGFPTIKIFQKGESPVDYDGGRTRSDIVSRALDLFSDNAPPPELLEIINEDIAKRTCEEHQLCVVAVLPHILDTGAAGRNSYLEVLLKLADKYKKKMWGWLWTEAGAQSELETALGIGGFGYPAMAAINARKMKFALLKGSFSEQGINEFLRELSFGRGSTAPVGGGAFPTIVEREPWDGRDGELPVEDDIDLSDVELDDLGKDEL
ERAP1 inh: human ERAP1 aminopeptidase inhibitors, primary screen, biochemical, single point, plate reader. 340,000 compounds, 0.15% hits. Endoplasmic reticulum aminopeptidase 1 (Homo sapiens), Q9NZ08. AID 652197, 2013. inhibition, % at 10.7 µM. recombinant ERAP1, Leu-AMC fluorescence, 60 min;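 active means mean replicate inhibition of at least 30%, or all replicates individually reaching that 30% level; inactive means mean below 30% and not every replicate reaching it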;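 further: 0% = neutral control wells and 100% = L-leucinethiol positive control wells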
PDI inh: inhibitors of human PDI, primary screen, biochemical, turbidity, single point, plate reader; Protein disulfide-isomerase (Homo sapiens), P07237; PDI insulin aggregation turbidity, A650, 90 min; inhibition, % at 10 µM; 350,000 compounds, 0.052% hits;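 active means mean inhibition across replicates of 30% or more, whatever share of single replicates reach that level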
The depositor's hits bear a star; nt = no result shown. The list is not random: actives were taken first. Their share in the collection is about 1.8%.

SMILES	DENV2 CPE rescue	MLL AF4-AF9 inh	ERp5 block	ERAP1 inh	PDI inh
CCC(C)CN1C(=O)CSCC1(C)C(=O)Nc1ccc2c(c1)OCCO2 (stereo unspecified)	31*	nt	-2	4	nt
COc1ccc(COC[C@]23NC(=O)N[C@H](c4ccccc4O2)[C@H]3CO)cc1	-10	26*	1	0	nt
COCCNC(=O)C[C@@H]1C[C@H]2c3cc(NC(=O)Nc4ccc(OC)cc4)ccc3O[C@H]2[C@H](CO)O1	23*	-5	-3	0	nt
N=c1c(C(=O)NCCN2CCOCC2)cc2c(=O)n3ccccc3nc2n1CCCN1CCOCC1	-5	0	-5	37*	4
CN(CC(=O)Nc1ccc(OC(F)(F)F)cc1)C(=O)Cn1c(=O)cnc2ccccc21	-3	0	-2	-3	-10
CS(=O)(=O)N1CCCCN2[C@H](C1)[C@H](c1ccc(C3=CCCC3)cc1)[C@@H]2CO	-9	nt	nt	nt	nt
COc1cccc(N2CC(C(=O)Nc3ccc(C(=O)OC(C)C)cc3)CC2=O)c1 (stereo unspecified)	nt	nt	3	-2	7
CCN1CCN(C(=O)/C=C/c2ccc(OC)c(OC)c2)CC1	20*	2	1	-4	4
C[C@H](CO)N1C[C@H](C)[C@H](CN(C)Cc2cccc(F)c2)Oc2cc(C#CC3CC3)ccc2S1(=O)=O	nt	1	-7	0	nt
C[C@@H]1CCCCO[C@@H](CN(C)S(C)(=O)=O)[C@H](C)CN([C@@H](C)CO)C(=O)c2cc(NC(=O)Nc3ccc(C(F)(F)F)cc3)ccc2O1	57*	2	7	-3	nt
C[C@H](CO)N1C[C@H](C)[C@H](CN(C)S(=O)(=O)c2cccs2)Oc2c(NC(=O)CCCCCC(=O)Nc3ccccc3N)cccc2C1=O	22*	-2	1	2	nt
COc1ccc(S(=O)(=O)N(C)C[C@@H]2Oc3ccc(NC(=O)c4ccncc4)cc3C(=O)N([C@H](C)CO)C[C@@H]2C)cc1	-3	-1	64*	-1	nt
COc1ccc(CN2CC3(C2)CN(Cc2ccc4c(c2)OCO4)[C@@H](CO)c2[nH]c4cc(OC)ccc4c23)cc1	-35	50*	nt	nt	nt
C[C@H](CO)N1C[C@H](C)[C@H](CN(C)C)Oc2ncc(C#Cc3ccccc3)cc2C1=O	10	-1	-1	nt	nt
N#Cc1cccc(-c2ccc3c(c2)[C@H]2[C@H](CCN2Cc2ccncc2)[C@H](CO)N3)c1	50*	-2	0	3	nt
CCc1cnc(N2[C@H](CO)[C@H](c3ccc(C4=CCCCC4)cc3)[C@@H]2C#N)s1	29*	0	4	2	nt
COc1ccc(S(=O)(=O)N(C)C[C@H]2OCCCC[C@@H](C)Oc3ccc(NS(C)(=O)=O)cc3C(=O)N([C@H](C)CO)C[C@@H]2C)cc1	10	-1	0	2	nt
C[C@H](CO)N1C[C@H](C)[C@H](CN(C)S(=O)(=O)c2ccc(F)cc2)OCCCC[C@H](C)Oc2ccc(NC(=O)C3CCCCC3)cc2C1=O	-10	-3	2	3	nt
C[C@H](CO)N1C[C@H](C)[C@H](CN(C)C(=O)NC2CCCCC2)OCCCC[C@H](C)Oc2ccc(NC(=O)Nc3ccccc3)cc2C1=O	-3	0	6	2	nt
CCc1cc(Cn2nc(-c3ccccc3)cc2C(=O)NCCOC)on1	17	-11	-6	-7	-3
CCCC(=O)NC(c1ccc(C(C)C)cc1)c1ccc2cccnc2c1O (stereo unspecified)	-3	-1	3	-4	-5
C[C@H](NC(=O)c1[nH]cnc1C(=O)Nc1ccccc1)C(=O)OC(C)(C)C	-9	47*	11	nt	-6
COc1ccc(NC(=O)C(C)N2C(=O)c3ccccc3S2(=O)=O)c(OC)c1 (stereo unspecified)	2	0	-2	-1	1
CO[C@@H]1CN(C)C(=O)c2ccc(NS(C)(=O)=O)cc2OC[C@@H](C)N(Cc2cncnc2)C[C@@H]1C	-8	-15	7	-4	nt
COC(=O)[C@@]1(CCS(=O)(=O)c2ccccc2)N=C(c2ccc(OCCCO)cc2)O[C@H]1c1ccccc1CN=[N+]=[N-]	22*	6	-10	2	nt
Cc1ccc(S(=O)(=O)N[C@@H]2CC[C@H](CC(=O)NCc3ccc(Cl)c(Cl)c3)O[C@@H]2CO)cc1	-12	3	2	-1	nt
CO[C@@H]1CN(C)C(=O)c2cc(NC(=O)c3nc4ccccc4s3)ccc2OC[C@@H](C)N(Cc2cccnc2)C[C@@H]1C	1	6	7	-1	nt
CCN(CC(=O)Nc1c(F)cccc1F)C(=O)c1ccc(COc2ccccc2)cc1	89*	3	3	-1	10
